# Where “and” joins values, the source holds several entries; their conditions need not be identical. Identical values can stand only once. Results filed as inconclusive are left out. A call without a number means that no potency is given here. Calls of active or inactive are those of the source. Calls follow the shape of the full dose curve.
# Assay: qHTS assay for small molecules that induce genotoxicity in human embryonic kidney cells expressing luciferase-tagged ATAD5 - cell viability (AID 651634); also: nearly all actives have a fitted effect of over 25% in size
# Settings: HEK293T ATAD5-luc cells viability, CellTiter-Fluor, 15.5 h; series mostly up to 83.3 µM
# Text: National Center for Advancing Translational Sciences [NCATS]
# NIH Chemical Genomics Center [NCGC]
# U.S. Environmental Protection Agency [EPA]
# National Institutes of Environmental Health Sciences [NIEHS]
# National Toxicology Program [NTP]
# U.S. Food and Drug Administration [FDA]
# Enhanced Level of Genome Instability Gene 1 (ELG1; human ATAD5) protein levels increase in response to various types of DNA damage. Using a luciferase reporter-gene tagged with ElG1, a cell-based assay [developed by Kyungjae Myung, NHGRI, NIH] was used to measure the induction of ATAD5 in human embryonic kidney cells (HEK293T). So, increase in luciferase activity can be used to identify the compounds that cause genetic stress. In addition to genotoxicity, these cells were also used to test for cytotoxicity by measuring the protease activity within live cells.
# Tox21 Assay Protocol Summary:
# For cytotoxicity screening, 2,000 cells in 5 uL/well were dispensed into white, solid-bottom 1536-well plates using a Multidrop Combi (Thermo Scientific) dispenser. Following transfer of 23 nL compound or DMSO vehicle by a pin tool, the plates were incubated 15.5 hr at 37C and 5% CO2. 1 ul CellTiter-Fluor reagent (Promega, Madison, WI) was then added to each plate and following 30 min incubation at 37C, fluorescence intensity was quantified on a ViewLux CCD-based plate reader.
# Potency is read from the fitted curve at half-maximal effect.
row,SMILES,Potency
1,CC(C)[N+]1(C)[C@@H]2CC[C@H]1CC(OC(=O)C(CO)c1ccccc1)C2 (stereo not given in full),inactive
2,CCCOC(=O)c1ccccc1O,inactive
3,COC(=O)[C@H]1[C@H]2C[C@H]3c4[nH]c5ccccc5c4CCN3C[C@H]2CC[C@@H]1O,inactive
4,CNC(=O)OCc1cccc(COC(=O)NC)n1,inactive
5,COc1cc2c(cc1OC)[C@@H](Cc1cc(OC)c(OC)c(OC)c1)[N+](C)(CCCOC(=O)CC/C=C/CCC(=O)OCCC[N+]1(C)CCc3cc(OC)c(OC)cc3[C@H]1Cc1cc(OC)c(OC)c(OC)c1)CC2 (stereo not given in full),inactive
6,C=CC[N@@+]12CC[C@@]34c5ccccc5N5/C=C6/[C@H]7C[C@H]8[C@@]9(CC[N@@+]8(CC=C)C/C7=C/CO)c7ccccc7N(/C=C(/[C@@H](C[C@@H]31)/C(=C\CO)C2)[C@H]54)[C@@H]69,inactive
7,N=C(N)c1ccc(/C=C/c2ccc(C(=N)N)cc2O)cc1,inactive
8,NCC(O)CC(=O)O (stereo not given),inactive
9,CCCCC/C=C\C=C\C(=O)OCC,inactive
10,SC1CCCCC1,inactive
11,CC(C)C[C@H](NC(=O)[C@@H](COC(C)(C)C)NC(=O)[C@H](Cc1ccc(O)cc1)NC(=O)[C@H](CO)NC(=O)[C@H](Cc1c[nH]c2ccccc12)NC(=O)[C@H](Cc1cnc[nH]1)NC(=O)[C@@H]1CCC(=O)N1)C(=O)N[C@@H](CCCN=C(N)N)C(=O)N1CCC[C@H]1C(=O)NNC(N)=O,inactive
12,CC(CNC(=O)c1cccnc1)NC(=O)c1cccnc1 (stereo not given),inactive
13,COc1cc2c(cc1O)CCN[C@]21CS[C@@H]2c3c(OC(C)=O)c(C)c4c(c3[C@H](COC1=O)N1[C@@H]2[C@H]2c3c(cc(C)c(OC)c3O)C[C@@H]([C@@H]1O)N2C)OCO4,42.2 nM (active)
14,O=C(CCCCCCCCc1cccnc1)N1CCC(C=C(c2ccccc2)c2ccccc2)CC1,61100 nM (active)
15,CCCCCCCCCCCCCCCC(=O)OC[C@H](COP(=O)([O-])OCC[N+](C)(C)C)OC(=O)CCCCCCCCCCCCCCC,inactive
16,CC(C)(COP(=O)(O)OP(=O)(O)OC[C@H]1O[C@@H](n2cnc3c(N)ncnc32)[C@H](O)[C@@H]1OP(=O)(O)O)C(O)C(=O)NCCC(=O)NCCS (stereo not given in full),inactive
17,N#Cc1c(N(CC(=O)O)CC(=O)O)sc(C(=O)O)c1CC(=O)O,inactive
18,c1ccc(-n2cnnn2)cc1,inactive
19,O=P(O)(O)CP(=O)(O)O,inactive
20,CCOc1ccc(NC(=S)Nc2ccc(OCC)cc2)cc1,inactive

row,SMILES,Potency
1,CCC[C@@H]1C[C@@H](C(=O)N[C@@H]([C@H]2O[C@H](SC)[C@H](OP(=O)(O)O)[C@@H](O)[C@H]2O)[C@H](C)Cl)N(C)C1,inactive
2,NC(=O)[C@@H]1C[C@]2(NC(=O)NC2=O)c2cc(F)ccc2O1,inactive
3,COc1cc2c(c(OC)c1OC)-c1c(cc3c(c1OC)OCO3)C[C@@H](C)[C@](C)(O)C2,inactive
4,CC1CCCC(C)N1NC(=O)c1ccc(Cl)c(S(N)(=O)=O)c1 (stereo not given),inactive
5,CCN(CC)CCNC(=O)c1ccc(NS(C)(=O)=O)cc1,inactive
6,COC(=O)C[C@](O)(CCCC(C)(C)O)C(=O)O[C@@H]1C(OC)=CC23CCCN2CCc2cc4c(cc2[C@H]13)OCO4 (stereo not given in full),26.6 nM (active) and 23.7 nM (active)
7,CCCCCCCCOC(=O)c1cc(O)c(O)c(O)c1,inactive
8,CC1CCCCN1CCCOC(=O)c1ccccc1 (stereo not given),inactive
9,CC[N+](CC)(CC)CCC(O)(c1ccccc1)C1CCCCC1 (stereo not given),inactive
10,CC1(C)S[C@@H]2[C@H](NC(=O)[C@H](N)c3ccc(O)cc3)C(=O)N2[C@H]1C(=O)O,inactive
11,C[C@@H]1C[C@H]2[C@@H]3C[C@H](F)C4=CC(=O)C=C[C@]4(C)[C@@]3(Cl)[C@@H](O)C[C@]2(C)[C@H]1C(=O)COC(=O)C(C)(C)C,inactive
12,NCC[C@H](O)C(=O)N[C@@H]1C[C@H](N)[C@@H](O[C@H]2O[C@H](CN)CC[C@H]2N)[C@H](O)[C@H]1O[C@H]1O[C@H](CO)[C@@H](O)[C@H](N)[C@H]1O,inactive
13,O=C(O)c1ccc(NC2OC[C@@H](O)[C@H](O)[C@H]2O)cc1 (stereo not given in full),inactive
14,O=C(O)CCCC/C=C(\c1ccccc1)c1cccnc1,inactive
15,C[S+](CC[C@H](N)C(=O)O)C[C@H]1O[C@@H](n2cnc3c(N)ncnc32)[C@H](O)[C@@H]1O (stereo not given in full),inactive
16,COc1ccc(/C=N/NC(=O)c2ccncc2)c(C(=O)O)c1OC,inactive
17,CC(=O)N[C@@H](C=O)[C@H](O)[C@H](O)[C@@H](O)CO,inactive
18,O=C1CCC/C=C\CCCCCCCCCC1,inactive
19,CC(=O)OCC(=O)[C@@]1(O)CC[C@H]2[C@@H]3CCC4=CC(=O)CC[C@]4(C)C3=CC[C@@]21C,inactive
20,COC(=O)C(CN)c1c[nH]c2ccc(OC)cc12 (stereo not given),inactive

# — PubChem BioAssay (Tox21)
